# Active and inactive are the calls of the source. Rule for the calls: active = hit-call score of the fitted dose curve at least 0.9, where 1 is the maximum; inactive = score below 0.9.
# Read-out: Urokinase-type plasminogen activator receptor (uPAR), PLAUR (gene 5329)
# Assay: BSK_BE3C_uPAR: BioMAP Diversity Plus: BE3C Assay for Urokinase-type plasminogen activator receptor (uPAR) Biomarker Activity (AID 2283039);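 for outcome: cells exposed to compound for one day before measurement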
# Settings: primary human bronchial epithelial cells; actives raise or lower the signal
# Experimental: BSK_BE3C is a cell-based, multiplexed-readout assay that uses bronchial epithelial cell, a human lung primary cell, with measurements taken at 24 hours after chemical dosing in a 96-well plate.BSK_BE3CAR is an assay component measured in the BSK_BE3C assay. It measures uPAR antibody related to regulation of gene expression using ELISA technology.Data from the assay component BSK_BE3CAR was analyzed into 1 assay endpoint. This assay endpoint, BSK_BE3CAR, was analyzed with bidirectional fitting relative to DMSO as the negative control and baseline of activity. Using a type of binding reporter, gain or loss-of-signal activity can be used to understand changes in the signaling as they relate to the gene PLAUR. Furthermore, this assay endpoint can be referred to as a primary readout, because this assay has produced multiple assay endpoints where this one serves a signaling function. To generalize the intended target to other relatable targets, this assay endpoint is annotated to the cytokine intended target family, where the subfamily is plasmogen activator.
# The levels of cell surface (or secreted, indicated by the prefix "s") biomarker endpoints were measured by ELISA. Overt cytotoxicity to cells in confluent adherent cultures (all systems other than the BT system) was assessed by measuring total protein levels using sulforhodamine B (SRB) staining in parallel cultures at the time of biomarker measurements, indicated as SRB endpoints. For proliferation assays for adherent cell types, individual cell types are cultured at sub-confluence and relative cell numbers quantified by SRB staining at time points optimized for each system (48 h: 3C and CASM3C systems; 72 h: BT and HDF3CGF systems; 96 h: SAg system). SRB was performed by staining cells with 0.1% SRB after fixation with 10% TCA and reading wells at 560 nm.Viability and proliferation of PBMC (T cells) was quantified by Alamar Blue reduction for the SAg and BT systems. For PBMC viability (referred to as PBMC Cytotoxicity within the assay endpoint names), cells were plated (75,000/well in a 96-well plate) and then chemical samples added for 1 h before addition of activators, SEB and TSST-1 (20 ng/mL final concentration each). Cells were incubated for 90 h. Then, Alamar Blue (20 uL/well) (Invitrogen, Cat DAL1100) was added for 6 h, and the plates were read with a fluorescence microplate reader at 546/580 nm (excitation/emission). For PBMC proliferation, cells were plated and activated as above but incubated for only 16 h prior to addition of Alamar Blue. Plates were read after 6 h.
Structure (SMILES),outcome,AC50
CCCCCCCCCCCCCO,inactive,–
CCCCCCC(=O)OCC,inactive,–
CCCCCCCCCCO,inactive,–
Oc1ccc2ccccc2c1N=Nc1ccccc1,inactive,–
Cc1cc(NC(=O)C(=O)O)cc(C)c1Oc1ccc(O)c2c1CCC2,inactive,–
CN1CCN(Cc2cc(-c3ccc4[nH]c(=O)oc4c3)co2)[C@@H](c2ccc(F)cc2)C1,inactive,–
CCCCCCCCCCCC(=O)OC,inactive,–
COc1ccc(S(=O)(=O)N2C(=O)[C@@](c3ccccc3OC)(N3C[C@H](O)C[C@H]3C(=O)N(C)C)c3cc(Cl)ccc32)c(OC)c1,inactive,–
NCC1(Cc2noc(=O)[nH]2)CCCCC1,inactive,–
Cc1ccccc1Cl,inactive,–
CCc1c(C(=O)NN2CCCCC2)nn(-c2ccc(Cl)cc2Cl)c1-c1ccc(Br)cc1,–,14.4 µM (active)
Cc1oc(-c2ccccc2)nc1CCOc1cccc2c1ccn2CCC(=O)O,inactive,–
CC(CO)OC(C)CO (stereo not given) (tested in a mixture with another compound),inactive,–
COC(=O)c1ccc(O)cc1,inactive,–
O=C(O)Cc1ccccc1Nc1c(Cl)cccc1Cl,inactive,–
COc1ccc(C)cc1N,inactive,–
CCOC(=O)C(C)(C)Oc1ccc(Cl)cc1,inactive,–
CCNc1cccc(C)c1,inactive,–
O=C(N[C@@H](Cc1ccccc1)[C@@H](O)C(=O)N1C[C@@H](O)[C@@H](O)C1)c1cc2cc(Cl)ccc2[nH]1,inactive,–
C=CCc1ccc(O)c(OC)c1,inactive,–

Structure (SMILES),outcome,AC50
CCCCCCCCCCCCCCCCCC(=O)O,inactive,–
COCCOCCOC,inactive,–
CNCc1cc(F)ccc1Oc1ccc(Cl)c(Cl)c1,inactive,–
CC=Cc1ccc(O)c(OC)c1,inactive,–
Cc1cc(=O)[nH]c(=S)[nH]1,inactive,–
C=CCOC(=O)c1ccccc1C(=O)OCC=C,inactive,–
FC(F)(F)C(F)(F)C(F)(F)C(F)(F)C(F)(F)C(F)(F)CCI,inactive,–
CCCCCCOCCO,inactive,–
Cc1cccc(Nc2cc(Cl)nc(SCC(=O)O)n2)c1C,inactive,–
O=C(O)CCCCC(=O)O,inactive,–
CCOc1ccc2c(c1)C(C)=CC(C)(C)N2,inactive,–
Nc1ccc2c(c1)C(=O)c1ccccc1C2=O,inactive,–
Nc1ccc(S(=O)(=O)c2ccc(N)cc2)cc1,inactive,–
Clc1cc(Cl)c(Cl)cc1Cl,inactive,–
COc1cc(C=O)ccc1O,inactive,–
CCCCN(CCCC)CCCC,inactive,–
Cc1ccc(C(C)C)c(O)c1,inactive,–
Nc1nc(N)c2nc(CNc3ccc(C(=O)N[C@@H](CCC(=O)O)C(=O)O)cc3)cnc2n1,inactive,–
Cc1c(C(=O)O)c(O)cc2c1C(=O)c1c(O)c([C@@H]3O[C@H](CO)[C@@H](O)[C@H](O)[C@H]3O)c(O)c(O)c1C2=O,inactive,–
CC(=O)OCCOCCOCCOC(C)=O,inactive,–

# Reference: PubChem BioAssay (EPA / NIEHS)
